{"source": "the antibiotic and cytotoxicity screens of Wong et al. (2023)", "note": "About 3,300 (8.5%) of roughly 39,000 compounds were called active. For the sample, actives were picked, then their nearest neighbours and some compounds at random.", "data": [{"tested_on": "HepG2", "assay": "cytotoxicity call (relative viability < 0.9)", "conditions": "10 µM", "values": [{"smiles": "NC[C@@H](CC(=O)O)c1ccc(Cl)cc1", "cytotoxicity call": "inactive"}, {"smiles": "O=C(NC(=O)c1c(F)cccc1F)Nc1ccc(Cl)cc1", "cytotoxicity call": "inactive"}, {"smiles": "O=C(O)C(Cl)Cl.[NaH]", "cytotoxicity call": "inactive"}, {"smiles": "CC(=O)OCC1=C(C(=O)O)N2C(=O)[C@@H](N)[C@H]2SC1", "cytotoxicity call": "inactive"}, {"smiles": "CCC(C)C1OC2(C=CC1C)CC1CC(CC=C(C)C(OC3CC(OC)C(OC4CC(OC)C(O)C(C)O4)C(C)O3)C(C)C=CC=C3COC4C(O)C(C)=CC(C(=O)O1)C34O)O2", "note": "(stereo unspecified) [ABAMECTIN (avermectin B1a shown) ]", "cytotoxicity call": "active"}, {"smiles": "Cc1nnc([C@H]2CCCNC2)o1", "cytotoxicity call": "inactive"}, {"smiles": "CC(=O)OC1CC2(C)C(c3ccoc3)CC3OC32C2(C)C(=O)C(O)=C3C(C)(C)C(=O)C=CC3(C)C12", "note": "(stereo unspecified)", "cytotoxicity call": "active"}, {"smiles": "C[CH2][Hg][S]c1ccccc1C(=O)[O-].[Na+]", "cytotoxicity call": "active"}, {"smiles": "C[N+]1(C)C2CCC1CC(OC(=O)C(CO)c1ccccc1)C2.O=[N+]([O-])[O-]", "note": "(stereo unspecified)", "cytotoxicity call": "inactive"}, {"smiles": "O=c1ccc(=O)[nH][nH]1", "cytotoxicity call": "inactive"}, {"smiles": "CC(=O)c1c(O)cc(C)oc1=O", "cytotoxicity call": "inactive"}, {"smiles": "CO[C@@H]1C=C[C@@H]2[C@H]1N2CCO", "note": "(stereo partly specified)", "cytotoxicity call": "inactive"}, {"smiles": "CN(C)C(=O)N[C@H]1CN[C@H]2CCCO[C@H]21", "cytotoxicity call": "inactive"}, {"smiles": "Cn1c(CCN)nc2ccccc21", "cytotoxicity call": "inactive"}, {"smiles": "CN(C)[C@@H]1C(=O)C(C(N)=O)=C(O)[C@@]2(O)C(O)=C3C(=O)c4c(O)cccc4[C@](C)(O)[C@H]3C[C@@H]12", "cytotoxicity call": "inactive"}, {"smiles": "COC(=O)C[C@](O)(CCC(C)(C)O)C(=O)O[C@@H]1C(OC)=C[C@]23CCCN2CCc2cc4c(cc2[C@H]13)OCO4", "cytotoxicity call": "active"}, {"smiles": "COc1cc2c(cc1O)CCNC2C", "note": "(stereo unspecified)", "cytotoxicity call": "inactive"}, {"smiles": "COc1cc2c(cc1OC)C1C(=O)c3ccc4oc(C(C)C)cc4c3OC1CO2", "note": "(stereo unspecified)", "cytotoxicity call": "active"}, {"smiles": "N#C[C@H]1NCc2cnnn2-c2ccccc21", "cytotoxicity call": "inactive"}, {"smiles": "CC(C)=CCC[C@]1(C)C=Cc2c(O)c3c(c(CC=C(C)C)c2O1)O[C@]12[C@H](C[C@@H]4C[C@H]1C(C)(C)O[C@]2(C/C=C(/C)C(=O)O)[C@@H]4O)C3=O", "cytotoxicity call": "inactive"}, {"smiles": "CCCCC1C(=O)NC(=S)NC1=O", "cytotoxicity call": "inactive"}, {"smiles": "C[C@@H]1CN([C@H](C)CO)C(=O)c2c(c3ccccc3n2C)-c2ccccc2CO[C@H]1CN(C)C(=O)Oc1ccccc1", "cytotoxicity call": "inactive"}, {"smiles": "CCN(CC)C1CCCCC1", "cytotoxicity call": "inactive"}, {"smiles": "O=S(=O)(O)O.Oc1cccc2cccnc12", "cytotoxicity call": "active"}, {"smiles": "NC1(Cc2ccc(Cl)cc2)CC1", "cytotoxicity call": "inactive"}, {"smiles": "CC(=O)Nc1ccc(Cl)cc1C", "cytotoxicity call": "inactive"}, {"smiles": "O[C@@]12CCCC[C@@H]1CNCC2", "cytotoxicity call": "inactive"}, {"smiles": "CCOC(=O)[C@H]1[C@@H](C=C(C)C)C1(C)C", "cytotoxicity call": "inactive"}, {"smiles": "CC(C)(CN)CNc1ccc([N+](=O)[O-])c2cccnc12", "cytotoxicity call": "active"}, {"smiles": "COc1ccc(OC)c(CN)c1", "cytotoxicity call": "inactive"}, {"smiles": "Cc1ccc(OC(=O)N(C)C[C@@H]2OCc3ccccc3-c3c(n(C)c4ccccc34)C(=O)N([C@@H](C)CO)C[C@@H]2C)cc1", "cytotoxicity call": "inactive"}, {"smiles": "Br.COc1ccc2c(c1)C13CCCCC1C(C2)N(C)CC3", "note": "(stereo unspecified)", "cytotoxicity call": "inactive"}, {"smiles": "Oc1ccccc1N1CCNCC1", "cytotoxicity call": "inactive"}, {"smiles": "OC[C@@H]1[C@@H](O)[C@H](O)[C@H]2[C@@H](O)CCN21", "cytotoxicity call": "inactive"}, {"smiles": "COC(=O)C1=CCCN(C)C1", "cytotoxicity call": "inactive"}, {"smiles": "Cc1nc(N)sc1CCN", "cytotoxicity call": "inactive"}, {"smiles": "CNC(=O)Oc1ccc2c(c1)[C@]1(C)CCN(C)[C@@H]1N2C.CNC(=O)Oc1ccc2c(c1)[C@]1(C)CCN(C)[C@@H]1N2C.O=S(=O)(O)O", "cytotoxicity call": "inactive"}, {"smiles": "CCNC(=O)[C@H]1O[C@H](n2cnc3c(N)ncnc32)[C@@H](O)[C@@H]1O", "cytotoxicity call": "inactive"}, {"smiles": "O=C(c1ccccc1)C12CN3CN(CN(C3)C1)C2", "cytotoxicity call": "inactive"}, {"smiles": "[N-]=[N+]=NCc1ccccc1C[C@@]1(C(=O)N2CCCCC2)N=C(c2ccc(OCCCO)cc2)O[C@@H]1c1ccccc1N=[N+]=[N-]", "cytotoxicity call": "inactive"}, {"smiles": "CCC1(C2OC(C3OC(O)(CO)C(C)CC3C)CC2C)CCC(C2(C)CCC3(CC(O)C(C)C(C(C)C(OC)C(C)C(=O)[O-])O3)O2)O1.[Na+]", "note": "(stereo unspecified)", "cytotoxicity call": "active"}, {"smiles": "CN1C(=O)/C(=C/c2cn(CC(=O)N3CCOCC3)c3ccccc23)C(=O)NC1=S", "cytotoxicity call": "inactive"}, {"smiles": "c1ccc2cc3c(cc2c1)-c1cccc2cccc-3c12", "cytotoxicity call": "active"}, {"smiles": "C#CCN(C)C(C)Cc1ccccc1.Cl", "note": "(stereo unspecified)", "cytotoxicity call": "inactive"}, {"smiles": "CC[n+]1c(-c2ccccc2)c2cc(N)ccc2c2ccc(N)cc21.[Br-]", "cytotoxicity call": "active"}, {"smiles": "CCCCCCCCCc1ccc(O)cc1", "cytotoxicity call": "active"}, {"smiles": "O=C1CC2(CCNCC2)CN1", "cytotoxicity call": "inactive"}, {"smiles": "OCC(CO)N1CCC2(CCNCC2)CC1", "cytotoxicity call": "inactive"}, {"smiles": "CC(COc1ccc(Oc2ccccc2)cc1)Oc1ccccn1", "note": "(stereo unspecified)", "cytotoxicity call": "inactive"}, {"smiles": "CC(C)(C)[C@@]1(O)C[C@H]2OC(=O)C[C@]23C(=O)O[C@H]2OC(=O)[C@@H](O)[C@]231", "cytotoxicity call": "inactive"}, {"smiles": "CC(C)Oc1ccccc1CCN", "cytotoxicity call": "inactive"}]}]}
